Laboratory results reported in PubChem BioAssay AID1565 (Sanford-Burnham Center for Chemical Genomics, 2009).
Out of some 290,000 compounds screened, about 3,200 (1.1%) were called active. What follows is part of a selection rich in actives, with near analogues and random picks from the rest. A number with no mark means an inactive call. Cut-off read from the data, not from the text of the source: active = inhibition above about 60%; inactive = the rest.

Each compound was assayed against Phosphoethanolamine/phosphocholine phosphatase (Homo sapiens) (UniProt Q8TCT1) (assay: PubChem AID 1565). Conditions: recombinant PHOSPHO1, absorbance phosphatase assay; at 13.3 µM; hits give high values.
Sequence of Phosphoethanolamine/phosphocholine phosphatase (Homo sapiens) (Q8TCT1 whole entry, looked up): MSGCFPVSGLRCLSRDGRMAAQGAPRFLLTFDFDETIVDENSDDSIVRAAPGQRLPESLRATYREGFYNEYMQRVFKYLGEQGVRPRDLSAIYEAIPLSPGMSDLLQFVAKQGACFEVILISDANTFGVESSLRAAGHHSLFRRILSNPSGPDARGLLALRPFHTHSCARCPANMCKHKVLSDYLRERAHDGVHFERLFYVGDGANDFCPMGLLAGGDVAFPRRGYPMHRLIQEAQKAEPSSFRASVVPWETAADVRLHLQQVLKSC
`Cc1ccc(S(=O)(=O)c2nnn3c2nc(N2CCN(c4ccccn4)CC2)c2ccccc23)cc1` showed an inhibition of 14.6%. For `COC(=O)c1cc(C(=O)NC(C)C2CC3CCC2C3)cc([N+](=O)[O-])c1` (stereo unspecified), the inhibition was 26.5%. Compound `CCOc1cc(C(=S)N2CCOCC2)ccc1OS(=O)(=O)c1ccc(Br)cc1` has an inhibition of 8.5%. Compound `Cn1c(=O)n(C)c2cc(NS(=O)(=O)c3ccc(F)cc3)ccc21` has an inhibition of 38.9%. `CC(C)C(C(=O)NCc1ccco1)N(CC1CCCO1)C(=O)CNS(=O)(=O)c1ccc(F)cc1` (stereo unspecified) gave an inhibition of 46.2%. `COc1ccc2c(c1)c1nc3n(c(=O)c1n2CC(=O)Nc1ccccc1)CCS3` showed an inhibition of -27.3%. With `COC(=O)c1sc(N)c(C(=O)OC)c1COC(=O)CNS(=O)(=O)c1ccc(C)cc1` the inhibition was 1.7%. `COc1cc(-c2n[nH]c(=S)n2Cc2ccccc2)cc(OC)c1OC` was tested, and the inhibition was -91.1%. For `COc1ccc(OC)c(NC(=O)C2CCCN2S(=O)(=O)c2cccc3nsnc23)c1` (stereo unspecified), the inhibition was 20.7%. In the case of `CC1CCN(C(=O)/C(=C\c2ccccc2F)NC(=O)c2ccccc2)CC1`, the inhibition was 18.7%. `Cc1cccc(N(C)C(=O)c2cc(S(=O)(=O)N3CCCCC3)c[nH]2)c1` was tested, and the inhibition was 25.4%. Work on `COc1ccc2c(c1)C(NS(=O)(=O)OCC(Cl)(Cl)Cl)CCC2` (stereo unspecified) yielded an inhibition of -7.3%. `O=C(c1cc2ccccc2s1)N1CCN(c2ccccn2)CC1` was tested, and the inhibition was 42.8%. `Cc1ccc2nc(-c3ccc(NC(=O)c4cccnc4)cc3)oc2c1` was tested, and the inhibition was 30.4%. In the case of `Cc1ccc(NC(=O)CN(C)C(=O)COC(=O)C(C)(C)Oc2ccc(Cl)cc2)cc1`, the inhibition was 14.5%. With `O=C(N/N=C/c1ccccn1)c1cccc(NC(=O)c2ccc(Cl)cc2)c1` the inhibition was 41.5%. With `COc1ccccc1NC(=O)CSc1nnc(C)n1CC1CCCO1` (stereo unspecified) the inhibition was 2.5%. With `COc1ccc(C)cc1-n1nnnc1SCC(=O)c1cc(C)n(Cc2ccco2)c1C` the inhibition was 90.1% (active). `Cc1cc(C)cc(NC(=O)NCc2ccccn2)c1` was tested, and the inhibition was 19%. Work on `CN1C/C(=C/c2cccs2)C(=O)/C(=C\c2cccs2)C1` yielded an inhibition of 16.1%. `O=C1CC(Sc2ncn[nH]2)C(=O)N1c1ccccc1` (stereo unspecified) was tested, and the inhibition was 97.9% (active). With `Cc1cc(C)cc(NC(=O)C2CCCN2S(=O)(=O)c2cccc3cccnc23)c1` (stereo unspecified) the inhibition was 44.5%. `O=S(=O)(NC(=S)Nc1ccccc1)c1ccc(F)cc1` gave an inhibition of -122%. `C/C(=N\Nc1nc(Nc2ccccc2)nc(N2CCOCC2)n1)c1cccs1` was tested, and the inhibition was 24.8%. `O=C(Nc1cn(-c2ccccc2)nc1-c1ccccc1)c1ccccc1` was tested, and the inhibition was -2.5%. With `Cc1nnc(SCC(=O)Nc2ccc(S(=O)(=O)Nc3ccc(Cl)nn3)cc2)s1` the inhibition was 7.5%. `COc1cccc(CNS(=O)(=O)c2cc3c(cc2C)n(C)c(=O)c(=O)n3C)c1` gave an inhibition of -3.5%. Compound `CN(CCc1ccccn1)C(=O)c1ccc(OC2CCN(Cc3ccccn3)CC2)cc1` has an inhibition of 17%. `CC1Sc2ccc(S(=O)(=O)CCC(=O)NCc3ccccc3Cl)cc2NC1=O` (stereo unspecified) gave an inhibition of -22.3%. `COc1ccc(CNC(=O)COc2cccnc2[N+](=O)[O-])cc1` gave an inhibition of 39.9%. In the case of `Cc1cc(CNC(=O)c2cccc([N+](=O)[O-])c2)c2ccccc2n1`, the inhibition was -3%. Work on `Cc1cc(NC(=O)CCC(=O)N(Cc2ccccc2)C(C(=O)NC2CCCC2)c2ccc(C)o2)no1` (stereo unspecified) yielded an inhibition of 46.2%. For `CC(=O)N[C@@H](C)C(=O)N1CCC(n2nccc2NC(=O)CCCc2ccccc2)CC1`, the inhibition was 61.6% (active). With `O=C(CSc1nc2ccc(Nc3nc(N4CCOCC4)nc(N4CCOCC4)n3)cc2s1)NCc1ccco1` the inhibition was 16.2%. For `O=C(CSc1nnc(-c2cccnc2)n1Cc1ccco1)c1ccc(Cl)cc1`, the inhibition was 79.6% (active). `O=C(c1cccc([N+](=O)[O-])c1)N1CCN(Cc2ccccc2)CC1` was tested, and the inhibition was 18.4%. In the case of `Cc1cc(C)n2nc(CNS(=O)(=O)c3c(F)c(F)c(F)c(F)c3F)nc2n1`, the inhibition was 64.9% (active). With `C=CCn1c(SCc2c(C(=O)OC)sc(N)c2C(=O)OC)nnc1-c1ccc(Cl)cc1` the inhibition was 60.1% (active). `COc1cccc(C(=O)N2CCC(n3nccc3NC(=O)C3CCOC3)CC2)c1` (stereo unspecified) showed an inhibition of 40.8%. In the case of `CSc1ccc(CNC(=O)c2ccc(NC(=O)C3=CSCCO3)cc2)cc1`, the inhibition was 69% (active). Compound `O=C(CN(C(=O)c1csnn1)c1ccc(Br)cc1)NC1CCCC1` has an inhibition of 26.9%. In the case of `CC(C)[C@H](NC(=O)N1CCn2c1nc1ccccc12)C(=O)NC1CC1`, the inhibition was 46.9%. In the case of `O=C(Cn1ncc2c3ccccc3n(Cc3ccccc3)c2c1=O)NCc1ccccn1`, the inhibition was -6.3%. With `COc1ccc(C2NC(=O)N(C)C(C)=C2[N+](=O)[O-])cc1` (stereo unspecified) the inhibition was 14.1%. For `Cn1cc(CNC(=O)c2ccc(OC3CCN(Cc4ccccn4)CC3)cc2)cn1`, the inhibition was 69% (active). `NS(=O)(=O)c1ccc(CCNC(=S)Nc2ccc(S(N)(=O)=O)cc2)cc1` was tested, and the inhibition was 78.5% (active). `O=C(c1ccccc1)c1ccc(C(=O)N2CCN(c3ccccc3)CC2)cc1` was tested, and the inhibition was 70.6% (active). `COc1ccc(OC)c(C(=O)NC(CC(N)=O)c2ccc(N3CCC(N4CCCCC4)CC3)c([N+](=O)[O-])c2)c1` (stereo unspecified) was tested, and the inhibition was -18.6%. `C=CCn1c(CNS(=O)(=O)c2ccc(Br)cc2)nnc1SC` gave an inhibition of 38.1%. In the case of `Cc1ccc(N(CC(=O)NCC2CCCO2)C(=O)CNS(=O)(=O)c2ccc(Cl)cc2)cc1` (stereo unspecified), the inhibition was 32.5%. With `COC(=O)c1sc(=S)n(-c2ccc(Cl)cc2)c1C` the inhibition was -2.1%. For `CCn1c(SCC(=O)NCC2CCCO2)nc2cc(S(=O)(=O)N3CCCCC3)ccc21` (stereo unspecified), the inhibition was 14.5%. `CC(C)Oc1ccc(C(CC(=O)N2CCOCC2)C(C)C)cc1` (stereo unspecified) was tested, and the inhibition was 52.2%. `CCOC(=O)c1cc(C(=O)Nc2ccc(S(=O)(=O)Nc3ccc(OC)cc3)cc2)nn1C` gave an inhibition of 28.7%. In the case of `CCCCC(=O)Nc1ccccc1N1CCN(c2ccc(F)cc2)CC1`, the inhibition was -152%. Compound `COc1ccc(N2CCN(Cc3nnc(-c4ccccc4)o3)CC2)cc1` has an inhibition of -23.5%. In the case of `CC1=C/C(=N\OS(=O)(=O)c2ccccc2)C=CC1=O`, the inhibition was -13.3%. For `COc1cc2[nH]c(=S)n(CCN3CCCCC3C)c(=O)c2cc1OC` (stereo unspecified), the inhibition was 24.2%. With `COc1ccc(-c2nnc(SC(=O)N3c4ccccc4Sc4ccccc43)o2)cc1` the inhibition was 81.1% (active). For `Cc1cccc(NC(=O)c2cccc(C(F)(F)F)c2)c1`, the inhibition was 66.2% (active). Compound `COCCCn1c(SCC(=O)Nc2ccccc2)nnc1-c1ccncc1` has an inhibition of -12.8%.
